PI4K2A block = blocks human PI4K2A kinase activity; Q9BTU6; purified PI4K2A, ADP-Glo luminescence, 1 h; stronger effect = lower value; activity change, negative = inhibition, % at 76.9 µM; 420,000 compounds, 0.13% hits; in the data active = activity change below about -50%; inconclusive = mostly about -30% to -49%;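 note: -100% = wells without enzyme as full effect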
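Compounds are screened against recombinant PI4K2A using PI as substrate and ATP, the latter dispensed at 300 microM. Reactions run one hour at ambient temperature before ADP-Glo detection; full inhibition defined by wells lacking enzyme.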
Pol eta inh = DNA polymerase eta (human) inhibition. Potency, µM (top dose mostly 114 µM), for the others: at the top dose activity change, negative = inhibition, most hits filed as inhibitors. 390,000 compounds, 1.2% hits. AID 588591. recombinant Pol eta, fluorescent DNA replication assay; note: potency is the fitted concentration of half-maximal effect; % is set by controls: 0 for no effect and ±100 for the full control effect
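Pol eta at 10 nM preincubated with compounds 15 min at room temperature; reaction started with fluorescent substrate (50 nM final) and read kinetically at 0 and 10 min.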
POLB inh = blocks human DNA polymerase beta activity; P06746; Pol beta primer extension/strand displacement, fluorescence kinetic; Potency, µM (doses to about 114 µM), inactives show at the top dose activity change, negative = inhibition, usual class: inhibitors; 340,000 compounds, 1.3% hits; note: potency is the fitted concentration of half-maximal effect; % is set by controls: 0 for no effect and ±100 for the full control effect
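Preincubation: enzyme (10 nM) with compound, 15 min, RT. Reaction: substrate added to 50 nM final. Reads: 0 and 10 min. Analysis: normalized, Hill fit.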
Pol iota inh = inhibitors of human DNA polymerase iota; Q9UNA4; Pol iota fluorescent replication assay, 10 min; Potency, µM (highest dose often 115 µM), for inactives: at the highest dose activity, negative = inhibition, hits mostly inhibitors; 390,000 compounds, 1% hits; AID 588590; note: potency is the fitted concentration of half-maximal effect
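Fluorescent replication assay read twice, at 0 min and 10 min after adding 50 nM (final) substrate. Enzyme (10 nM) and compounds were first incubated 15 min at room temperature; enzyme-free buffer wells were negative controls.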
POLK inh = blocks human DNA polymerase kappa activity | Q9UBT6 | purified Pol kappa, fluorescent DNA synthesis assay, 10 min | Potency, µM (series often up to 107 µM), for inactives: at the highest dose activity, negative = inhibition, actives largely listed as inhibitors | 400,000 compounds, 0.53% hits; note: potency is the fitted concentration of half-maximal effect; % is set by controls: 0 for no effect and ±100 for the full control effect
Target sequence (Q9UBT6 whole entry, looked up): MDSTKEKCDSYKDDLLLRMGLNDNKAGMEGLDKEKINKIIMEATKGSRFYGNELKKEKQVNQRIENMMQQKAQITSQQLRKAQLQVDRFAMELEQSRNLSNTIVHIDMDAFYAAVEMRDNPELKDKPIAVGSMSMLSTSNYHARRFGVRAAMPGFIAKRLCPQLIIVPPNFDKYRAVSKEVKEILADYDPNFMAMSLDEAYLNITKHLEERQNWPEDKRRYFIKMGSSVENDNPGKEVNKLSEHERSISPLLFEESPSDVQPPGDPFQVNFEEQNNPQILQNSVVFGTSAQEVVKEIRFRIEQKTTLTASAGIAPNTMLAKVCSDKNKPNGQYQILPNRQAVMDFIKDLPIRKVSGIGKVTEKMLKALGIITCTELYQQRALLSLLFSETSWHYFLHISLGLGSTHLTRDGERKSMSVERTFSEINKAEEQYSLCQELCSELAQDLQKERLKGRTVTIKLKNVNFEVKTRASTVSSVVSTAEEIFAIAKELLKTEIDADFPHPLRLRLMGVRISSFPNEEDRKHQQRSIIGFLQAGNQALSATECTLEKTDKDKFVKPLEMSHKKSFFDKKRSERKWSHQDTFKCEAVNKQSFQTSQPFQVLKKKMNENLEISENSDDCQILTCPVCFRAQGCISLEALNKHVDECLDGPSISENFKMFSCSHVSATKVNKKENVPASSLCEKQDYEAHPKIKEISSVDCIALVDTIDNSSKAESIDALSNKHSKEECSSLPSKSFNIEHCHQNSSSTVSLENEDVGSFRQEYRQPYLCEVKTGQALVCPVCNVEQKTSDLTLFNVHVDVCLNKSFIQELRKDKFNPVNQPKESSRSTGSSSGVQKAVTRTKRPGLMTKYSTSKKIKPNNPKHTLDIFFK
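First, compounds were pin-transferred onto 10 nM Pol kappa. After 15 min at room temperature, substrate was added to 50 nM final. Fluorescence was then measured kinetically at 0 and 10 min.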
PI5P4K alpha inh = inhibitors of human PI5P4K alpha; max response, %; 330,000 compounds, 1.2% hits; P48426; PI5P4Kalpha enzyme, ADP-Glo luminescence, 60 min; stronger effect = lower value; AID 652105; active = max response of -50% or lower; inconclusive = between -30% and -50%; inactive = -30% or higher; note: value at the top dose of about 77 µM; % is set by controls: 0 for no effect and ±100 for the full control effect
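Single end-point luminescence (ADP-Glo) quantified ADP from PI5P4Kalpha turnover; ATP 5 microM final, 1 h at RT, 0.1% CHAPS and 0.28 mM EGTA in HEPES pH 7.4.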
* = called active by the depositor; ? = inconclusive; . = not tested or not shown; [ ] = another dose, or the depositor's remark. Compounds with a hit are over-represented: about 2.8% of the library has one in this group of screens. Unless noted, calls come from the whole dose curve; as a rule, active = well fitted inhibition curve with a large enough effect; inconclusive = small, poorly fitted or top-dose-only effect, or another doubt; inactive = no such curve, though single readings can be large or run the other way.

SMILES | PI4K2A block | Pol eta inh | POLB inh | Pol iota inh | POLK inh | PI5P4K alpha inh
CS/C(=N\S(=O)(=O)c1cccs1)NC(=O)CSc1nc2ccccc2s1 | -3 | 50µM* | ? | ? | -26% | ?
O=C(CSc1ccccc1)Nc1ccc(C(=O)Nc2ccc(O)cc2)cc1 | 0 | -3% | 79µM* | -19% | -10% | -11
C=C(C)C(=O)Nc1cccc(C2=NOC3(C2)C[C@H](C(N)=O)N(C(=O)CC#N)C3)c1 (stereo partly drawn) | ? | 20µM* | 35µM* | ? | ? | -20
CCc1ccccc1N1CC(c2nc3ccccc3n2CC(C)C)CC1=O (stereo not drawn) | 3 | -7% | 2% | 8% | -22% | .
O=c1c(Cl)c(Cl)cnn1Cc1nnc(-c2ccc(Cl)cc2)o1 | 6 | 50µM* | 40µM* | 40µM* | -39% | -58*
O=C(CCN1C(=O)/C(=C/c2ccc(F)cc2)SC1=S)Nc1cc([N+](=O)[O-])ccc1O | 0 | 0% | 45µM* | ? | -9%[60.1 µM] | 2
COc1ccc(OCC(=O)Nc2nccs2)cc1 | ? | -19% | 0% | 171% | 7% | -22
COc1ccc(-c2[nH]nc3c2C(c2ccsc2)C(C#N)=C(N)O3)cc1 (stereo not drawn) | 0 | -4% | -1% | 1% | -5% | .
O=C1/C(=C\c2ccc(-c3ccccc3Cl)o2)SC(=S)N1CC1CCCO1 (stereo not drawn) | -8 | -1% | -1% | 3% | -17% | 10
O=C1NC[C@@H](Cc2ccc(O)cc2)N(CCc2cc(C(F)(F)F)cc(C(F)(F)F)c2)C1=O | -6 | . | . | . | . | -68*
N#Cc1ccc(/C=C\c2nccc3c2[nH]c2ccccc23)cc1 | 7 | -1% | 18µM* | ? | -18% | -13
CN(C)S(=O)(=O)c1cccc(-n2sc3ccccc3c2=O)c1 | -7 | 0% | 40% | ? | -11% | -91*
CNc1c(Cl)cc(/C=C2\C=Cc3ccccc32)cc1Cl | . | . | . | 4% | -12% | .
OCc1ccccc1N=c1ssnc1Cl | . | . | 20% | . | . | .
CC(C)N1CCCCC(NC(=O)c2ccc(F)c(F)c2)C1=O (stereo not drawn) | 2 | . | . | . | . | .
CCC(=O)N1CCc2cc(Br)c(S(=O)(=O)N3CCC(C(=O)NC(C)(C)C)CC3)cc21 | -3 | . | . | . | . | .
COC(=O)C1Sc2[nH]c(=O)sc2C2c3ccccc3OC(=O)C12 (stereo not drawn) | 1 | 8% | 18% | 45% | -7% | -3
CN(C)C(=O)OC1=C(c2ccccc2)Sc2ccccc2-n2cccc21 | . | . | . | . | -1%[19.4 µM] | .
CC1S/C(=C(\C#N)C(=O)NCc2ccco2)N(Cc2ccco2)C1=O (stereo not drawn) | -25 | ? | 25% | 22µM* | 89µM* | ?
COc1ccc(CCNC(=O)c2cccc(-n3c(C)nc4cccnc43)c2)cc1OC | -5 | 6% | ? | 16% | -2% | .
CC1CCN(c2c(NCc3ccc(C(=O)NCCc4ccc(Cl)cc4)cc3)c(=O)c2=O)CC1 | -3 | -13% | 32µM* | ? | -20% | 2
Nc1nc2ccccc2cc1C(=O)NCCCCc1ccccc1 | -6 | . | . | . | . | -2
Cc1ccc(NC(=O)COC(=O)c2ccc3c(c2)NC(=O)C2CCCN32)cc1 (stereo not drawn) | -8 | 3% | 16% | 7.9µM* | -6% | .
O=C(Nc1ccc(-c2nc3ccccc3[nH]2)cc1)c1ccccc1NS(=O)(=O)c1ccc(F)cc1 | -3 | 28µM* | -24% | ? | -40% | ?
c1cc(SSc2ccncc2)ccn1 | -6 | -3% | 2% | ? | -5% | -70*
SMILES | PI4K2A block | Pol eta inh | POLB inh | Pol iota inh | POLK inh | PI5P4K alpha inh
Cc1cc(C)c2c(=O)c(C#N)coc2c1 | ? | 50µM* | 45µM* | ? | ? | ?
N#C/C(=C/c1cc(Cl)c(O)c(Cl)c1)C(=O)N1CCCCC1 | -21 | -5% | 8% | 78% | -10% | -94*
O=C(CSc1nccn1-c1ccccc1)c1ccc(Cl)cc1 | 3 | -14% | 6% | -4% | -2% | 4
Cc1cccc2c1-c1sc(C(=O)Nc3cccc([N+](=O)[O-])c3C)cc1CO2 | -4 | -6% | 0.2µM* | 7% | -9% | 3
O=c1c(=O)n(-c2cccc(Cl)c2)ccn1Cc1cccc(F)c1 | 1 | -13% | 32µM* | 9% | -25% | .
Cc1ccc(C)c(N2N=C(C(=O)NCCN3C(=O)S/C(=C\c4cccnc4)C3=O)CCC2=O)c1 | -8 | ? | . | 50µM* | -24% | -27
COc1cc(OC)cc(N2C(=O)CC(N3CCC(C(=O)N4CCCCC4)CC3)C2=O)c1 (stereo not drawn) | -1 | ? | 20µM* | ? | -41% | 3
COc1ccc(Cl)cc1S(=O)(=O)n1cnc2ccccc21 | 7 | -5% | ? | 2% | 5% | -3
COC(=O)C1=C(C)N(CCCC(=O)O)C(=O)NC1c1ccc([N+](=O)[O-])cc1 (stereo not drawn) | 1 | -14% | . | 17% | -3% | -101*
C1CCC(NC(=NC2C3CC4CC(C3)CC2C4)N2CCOCC2)CC1 (stereo not drawn) | . | . | . | . | 10%[19.4 µM] | .
COc1cccc2sc(N(Cc3cccnc3)C(=O)c3ccc(S(=O)(=O)N(C)C)cc3)nc12 | -1 | 10% | -1% | -6% | -6%[60.1 µM] | .
O=C(CSc1nc2ccccc2s1)NC(=O)NCc1ccco1 | -10 | -7% | 22µM* | -13% | -25% | .
CCn1c(=S)[nH]c2c(=O)n(C)c(=O)n(C)c21 | -6 | -2% | . | ? | -8% | -69*
Cc1cc(F)ccc1NC(=O)CCS(=O)(=O)c1cccc2nsnc12 | 3 | -14% | 78% | 11% | 5% | .
Cc1ccc(S(=O)(=O)Nc2ccccc2)cc1[N+](=O)[O-] | 4 | ? | . | 11% | -11% | 0
CCOc1ccc(C(=O)C(CCC(CN(C)C)C(=O)c2ccc(OCC)cc2)CN(C)C)cc1 (stereo not drawn) | 6 | 0% | 0% | ? | -5%[60.1 µM] | 0
COc1cccc2nc3cc(C)c(C)cc3nc12 | -75* | 0% | ? | ? | ? | ?
CC(C)(C)n1ncc2c(=O)n(Cc3ccccc3Cl)cnc21 | . | . | . | 2% | 1% | .
COC(=O)[C@]12C[C@H](CC(=O)N3CCN(C(=O)c4ccco4)CC3)C(=O)N(CCc3ccc(OC)c(OC)c3)C1=C[C@H](C(C)C)O[C@@H]2C1CC1 | -3 | . | . | . | . | .
COC(=O)C1=C(C)N(CCCC(=O)O)C(=O)NC1c1cc2c(cc1[N+](=O)[O-])OCO2 (stereo not drawn) | -2 | 50µM* | 10µM* | 13µM* | 45µM* | -62*
COc1ccccc1N1CCN(C(=O)c2ccc3nc(-c4ccco4)c(-c4ccco4)nc3c2)CC1 | 2 | -17% | 28µM* | ? | -28% | -16
CCCC[C@@H](C)/C=C(C)/C=C(\C)C(=O)NC1=C[C@@](O)(/C=C/C=C/C=C/C(=O)NC2=C(O)CCC2=O)[C@@H]2O[C@@H]2C1=O | . | . | . | . | 27µM* | .
COc1cccc(N2CCN(C(=O)CSc3nc4ncccc4[nH]3)CC2)c1 | -4 | . | . | . | . | .
CCc1cnc2c(c1SCC(=O)c1ccc(Cl)cc1)c(=O)n(C)c(=O)n2C | -1 | -3% | 7% | -4% | -4%[60.1 µM] | .
N#CC1=C(N)Oc2n[nH]c(-c3ccccc3)c2C1c1ccsc1 (stereo not drawn) | -3 | ? | -24% | ? | -16% | -65*
CCCC(=O)Nc1ccc(S(=O)(=O)Nc2cc(C)nc(C)n2)cc1 | -1 | -6% | 15% | 5% | -18% | 9
CCCn1c(=O)c2ccccc2n2c(SCCNCCO)nnc12 | 2 | -17% | 0.16µM* | -25% | -6% | 0
OCCCN=c1cc(-c2ccccc2)oc2ccc(Cl)cc12 | -6 | -12% | 45µM* | ? | -8% | 7
